High-throughput results from PubChem.
Giardia FBPA inh – Giardia lamblia aldolase inhibition; A8B2U2; purified Giardia FBPA; Potency, µM (titrated, usually from 59.6 µM), usual class: inhibitors; hit rate 0.71% among 290,000; AID 2451; also: nearly all actives have a fitted effect of over 55% in size
Target sequence (A8B2U2 whole entry, looked up): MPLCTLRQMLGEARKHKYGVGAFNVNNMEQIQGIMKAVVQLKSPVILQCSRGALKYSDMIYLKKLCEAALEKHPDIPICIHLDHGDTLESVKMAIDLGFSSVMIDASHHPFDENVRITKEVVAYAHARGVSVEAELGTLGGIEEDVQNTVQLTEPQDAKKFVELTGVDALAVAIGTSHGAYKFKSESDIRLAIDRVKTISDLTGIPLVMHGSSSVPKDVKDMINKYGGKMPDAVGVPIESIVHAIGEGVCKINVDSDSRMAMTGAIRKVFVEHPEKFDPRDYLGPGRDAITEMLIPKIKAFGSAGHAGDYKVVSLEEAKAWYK
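40 nM FBPA preincubated 10 min at RT with compound (up to 57.5 uM final), then substrate plus GAPDH/TPI/NAD/arsenate coupling and diaphorase/resazurin added. Fluorescence read after 20 min at RT, 525/598 nm.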
CHX counter – counter-screen for Shiga toxin inhibitors: cycloheximide protein synthesis inhibition | max response, % | cell reporter, cycloheximide protein synthesis inhibition counterscreen | AID 2314 | hit rate 12% among 300,000; in the data active = max response mostly above about 13%, no sharp cut-off; inactive = mostly below about 14%; also: read at 38.3 µM for the half of the compounds with a filed dose
TbPYK inhibitor – blocks Trypanosoma brucei pyruvate kinase. Potency, µM (top dose mostly 76.8 µM), usual class: inhibitors. hit rate 0.12% among 410,000. Q57TT1. TbPYK enzyme, Kinase-Glo Plus ATP luminescence, 45 min; also: nearly all actives have a fitted effect of over 50% in size
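Readout: single end-point luminescence (Kinase-Glo Plus, 10 min). Reaction conditions were TbPYK/substrate plus 130 uM ADP, 45 min at RT, pH 7.2 TEA buffer. No-enzyme wells served as controls, and data were normalized before concentration-response fitting.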
LmPK inh – blocks Leishmania mexicana pyruvate kinase activity; Q27686; purified LmPK, Kinase-Glo ATP luminescence, 1 h; Potency, µM (doses to about 57.5 µM), usual class: inhibitors; hit rate 0.37% among 290,000; AID 1721
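In 50 mM imidazole pH 7.2 with 7 mM MgCl2, LmPK (0.1 nM) turned over PEP (0.5 mM) and ADP (0.1 mM) for 1 h at room temperature. Luciferase read-out of ATP.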
Sm TGR block – inhibitors of Schistosoma mansoni thioredoxin glutathione reductase; Q962Y6; purified TGR, DTNB reduction, TNB absorbance 405 nm; Potency, µM (series often up to 114 µM), most hits filed as inhibitors; hit rate 3% among 360,000; AID 485364; also: nearly all actives have a fitted effect of over 60% in size
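First, TGR (20 nM dispensed) and NADPH were mixed with compound. Second, a 15 min room-temperature incubation followed. Third, further NADPH and then DTNB were added to start the reaction. Finally, TNB absorbance was monitored kinetically.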
Shiga inhibitor – Shiga toxin inhibition; AID 2315; hit rate 9.2% among 290,000; inhibition, % at 38.7 µM; Vero cells, Shiga toxin protein synthesis inhibition reporter; in the data active = inhibition mostly above about 28%, no sharp cut-off; inactive = mostly below about 43%
Hits are given with their value; 0 = inactive; ? = inconclusive; - = no result shown; + = active, no number; [ ] = another dose, or the depositor's remark. Many of the other results were omitted from the sample, so hits are more common in it than they were. Unless noted, calls follow the shape of the dose curve; as a rule, active = well fitted curve in the direction sought with a large enough effect; inconclusive = small, poorly fitted or top-dose-only effect, or another doubt; inactive = no such curve, though single readings can be large; an effect the other way counts as inactive or inconclusive.

SMILES	Giardia FBPA inh	CHX counter	TbPYK inhibitor	LmPK inh	Sm TGR block	Shiga inhibitor
Cc1cc(/C=C(/C#N)c2cccc(Cl)c2)c(C)n1C	0	19	0	0	0	0
CC(C)N1CCc2c(sc(NC(=O)c3ccco3)c2C(N)=O)C1	0	20.7	0	0	50.1µM	0
O=C(Nc1cccc(C(F)(F)F)c1)c1cc2nc(-c3ccccc3)cc(C(F)(F)F)n2n1	-	-	0	-	0	-
Cn1cccc1C(=O)NC(=O)COC(=O)c1ccc(O)cc1	0	0	0	0	0	0
C/C(=N\NC(=O)c1cc(-c2ccc(C)s2)[nH]n1)c1ccco1	0	39	0	0	0	66
Cc1ccc(/C=N/Nc2nncn2N)cc1	?	0	0	0	0	0
COc1ccccc1C1=NOC(COC(=O)c2ccc(Br)cc2)C1 (stereo not given)	0	0	0	0	0	0
CC1CCc2nc3sc4c(c3c(N)c2C1)CCCC4 (stereo not given)	0	33	0	0	0	56
CCC(C)(C)NC(=O)CN(Cc1cccs1)C(=O)C(=O)Nc1ccc2c(c1)OCCO2	0	0	0	0	0	0
Cc1ccc(NC(=O)Cn2ncc3c4ccccc4n(Cc4ccccc4)c3c2=O)cc1Cl	-	-	0	-	0	-
O=C(NCc1ccc(F)cc1)c1cnn2ccccc12	0	30	0	0	0	0
CCCC12CN3CC(C)(CN(C1)C3c1ccc(CC)cc1)C2=O (stereo not given)	-	-	0	-	0	-
CCN(CC)c1ccc(/C=N\NC(N)=O)cc1	0	0	0	0	0	0
CC1CCc2c(nc3sc4c(c3c2N)CCCC4)C1 (stereo not given)	0	37	0	0	0	+
COC(=O)c1ccc(Cn2c(SCc3ccccc3)nc3ccncc32)cc1	-	-	0	-	0	-
O=C(CCCOc1ccc(Cl)cc1Cl)N1CCc2ccccc2C1	0	0	0	0	0	0
CCOc1ccc2nc(N3CCCC(C(=O)Nc4ccc(OC)c(Cl)c4)C3)sc2c1 (stereo not given)	-	-	0	-	0	-
CC1(CNC(=O)C(=O)NCC2(C)CO2)CO1 (stereo not given)	-	-	0	-	-	-
Cc1oc(CN2CCOCC2)cc1C(=O)O	0	0	0	0	0	0
CC(C)NC(=O)C1CCN(C(=O)N2CCOc3ccc(Cl)cc32)CC1	-	-	0	-	0	-
CCOC(=O)C1=CN(C)C=C(C(=O)OCC)C1c1ccsc1	0	16.9	-	0	0	0
Cc1ccc(NC(=O)c2cc(-c3ccc(Br)s3)nc3ccccc23)cc1F	-	-	0	-	0	-
O=C(Nc1ccc(F)c(Cl)c1)N1CCCCCC1	0	25.6	0	0	0	52.2
O=C(O)CCc1ccc(-c2ccc(F)cc2)n1CC(=O)O	0	0	0	0	?	0
Cc1cc(C=C2C(=O)c3ccccc3C2=O)c(C)n1-c1cccc(C(=O)O)c1	?	43	0	0	0	104
SMILES	Giardia FBPA inh	CHX counter	TbPYK inhibitor	LmPK inh	Sm TGR block	Shiga inhibitor
CN(C(=O)c1nn(C)c2c1COc1ccccc1-2)c1cccc(C(F)(F)F)c1	-	-	0	-	0	-
Cc1cc(C)n(CCN(C)C(=O)CCc2nnc(-c3ccc4c(c3)OCO4)o2)n1	0	9.7	0	0	0	0
CC(c1ccncn1)N(C)C(=O)c1ccc2oc(Cc3ccccc3)nc2c1 (stereo not given)	-	34	0	0	0	50
Cn1cc(S(=O)(=O)Nc2ccc3c(c2)OCCO3)cn1	0	44	0	0	0	103
COC(=O)c1ccc(N2C(=O)CC(SCCN)C2=O)cc1 (stereo not given)	0	42	0	0	?	54
COc1ccc(-c2noc(CSc3nc(N)cc(=O)[nH]3)n2)cc1	0	8.0	0	0	0	0
O=C(OCC(=O)N1CCN(C(=O)c2ccco2)CC1)c1cc(-c2ccco2)nc2ccccc12	?	0	?	0	5µM	0
CN(C)S(=O)(=O)c1cccc(C(=O)NCc2ccco2)c1	0	0	0	0	45µM	0
Cc1ccc(OCC(=O)O/N=C(\N)c2ccccn2)cc1C	0	50.8	0	0	0	94.8
CN(C)S(=O)(=O)c1ccc(C(=O)NCCOc2ccccc2)cc1	0	40.1	0	0	0	82.8
Cc1ccc(NC(=O)CSc2ncccn2)c([N+](=O)[O-])c1	0	27.8	0	0	0	82.0
CCc1ccc(C(=O)N/N=C/c2cccc3ccccc23)nc1	0	18.7	0	0	0	0
CNc1nc(C)nc(N/N=C/c2ccccc2)n1	0	28.4	0	0	0	0
O=c1[nH]c(SCCOc2ccccc2F)nc2ccccc12	0	33.1	0	0	0	60.5
O=C(/C=C/c1ccccc1)NCc1ccco1	0	30	0	0	0	69
CCc1cccc2c(C(=O)CN3C(=O)NC4(CCc5ccccc54)C3=O)c[nH]c12 (stereo not given)	-	-	0	-	0	-
Cn1cccc1C(=O)N1CCC2(CC1)CN(C(=O)Nc1cccc(F)c1)C2	0	-	0	-	-	-
Cc1ccc(-c2cc(C(=O)N/N=C/c3ccccc3)n[nH]2)o1	0	25	0	0	0	82
COC(=O)N1CCC2(CCCN(c3ncccn3)C2)CC1	0	-	0	-	-	-
O=[N+]([O-])c1ccccc1-c1ccc(C(=S)N2CCCC2)o1	15.8µM	44.0	?	0	0	97.3
CCOC(=O)C1(CC2CCCCO2)CCN(Cc2cc(F)ccc2-n2cccn2)CC1 (stereo not given)	0	27	0	0	0	0
CC(C)NC(=O)N1CC2(CCN(C(=O)c3ccco3)CC2)C1	0	-	0	-	-	-
O=C(NCCCN1CCN(CCCNC(=O)c2ccc3c(c2)OCO3)CC1)c1ccc2c(c1)OCO2	0	0	0	0	0	0
COc1ccc(C(=O)NCC2(c3ccccc3)CCOCC2)cc1	0	35.7	0	0	0	0
COc1ccc2[nH]cc(CCNc3ncncc3-c3ccccc3C(F)(F)F)c2c1	0	-	-	-	-	-
Cc1cc(C)c(C(=O)CSc2nnc(-c3ccccc3Br)o2)cc1C	0	0	0	0	0	0
O=C(CSc1nc2ncccc2[nH]1)Nc1cc(F)ccc1F	-	-	0	-	0	-
COc1cccc(NC(=O)C2CCN(S(=O)(=O)c3c(C)noc3/C=C/c3cccs3)CC2)c1	-	-	0	-	0	-
COc1ccccc1-n1cnnc1SCC(=O)c1cc(C)n(Cc2cccs2)c1C	0	39.0	0	0	0	37.8
CCCOc1ccc(NC(=O)C2CC(=O)N/C(=N/N=C(\C)CCc3ccc4c(c3)OCO4)S2)cc1 (stereo not given)	0	0	0	0	0	0
